101 compounds from PubChem BioAssay AID602313 (National Center for Advancing Translational Sciences (NCATS), 2012) can be followed below.

The structures appear in SMILES notation. Among all 390,000 compounds or so, about 760 (0.19%) were called active. Another 3% or so got no clear call; they are omitted. Calls follow the shape of the dose curve; as a rule, active = well fitted inhibition curve with a large enough effect; inconclusive = small, poorly fitted or top-dose-only effect; inactive = flat fitted curve, though single readings scatter. Shown is part of a subset that was picked to be rich in actives. Entries that show only a call come without a potency.
Potency is read from the fitted curve at half-maximal effect.

The assay in a line: qHTS for Inhibitors of Vif-A3F Interactions: qHTS. Also: nearly all actives have a fitted effect of over 65% in size. As to conditions: HeLa A3F-eYFP + Vif (tagged APOBEC3F with the HIV-1 protein that degrades it), YFP fluorescence increase; series mostly up to 46.1 µM. The method, boiled down: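 Fluorescence increase (Ex 488/Em 500-530) after overnight compound treatment at 37 deg C flags inhibition of Vif-driven A3F-eYFP loss in stable HeLa A3F-eYFP/Vif cells seeded overnight beforehand.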
For orientation: In qHTS, concentration-response curves come from the screen itself.
`Cc1cc(C)nc(-n2nc(C)cc2NC(=O)c2ccc(F)cc2F)n1`: the Potency was 12.6 µM (active).
Then `Fc1ccc(CSc2nc(NCc3ccccc3)c3ccccc3n2)cc1`, with “inactive”; and `CCn1cc2nc(SCc3cccc(F)c3)n(CCc3ccccc3)c(=O)c2n1`, with “inactive”; and `COc1ccc(-c2noc(CSc3nc(C)cc(=O)[nH]3)n2)cc1OC`, with “inactive”.
With `O=C(COc1ccc(Cl)cc1)Nc1ccccc1OCc1cc(=O)n2ccccc2n1` the entry was “inactive”.
For the compound `CCCCn1c(N)c(N(CCC(C)C)C(=O)c2ccc(COc3ccccc3)o2)c(=O)[nH]c1=O`, the Potency result is “inactive”.
Then `COc1cc(NC(=O)Cn2c(=O)n(Cc3ccco3)c(=O)c3oc4ccccc4c32)cc(OC)c1`, with “inactive”; and `CCc1nnc(SCc2c(F)cccc2Cl)c2cc3sccc3n12`, with “inactive”; and `O=C(COc1ccccc1)NCc1ccc2c(c1)CCN2C(=O)c1ccc(F)cc1`, with “inactive”.
Then `COC(=O)c1c(NC(=O)c2cc(=O)c3c(C)cc(C)cc3o2)sc2c1CCCC2`, with “inactive”.
Then `Cc1cc(C)c2oc(-c3cccc(NC(=O)c4cccc(F)c4)c3C)nc2c1`, with “inactive”.
Consider `CCN(CC)C(=O)CSC(Nc1cccc(F)c1)=C(C#N)C#N`, for which the Potency was 10 µM (active).
With `CCCCn1c(N)c(N(CC(C)C)C(=O)c2ccc(Br)o2)c(=O)[nH]c1=O` the entry was “inactive”.
Then `CCCn1c(NCc2ccccc2F)nc2ccccc21`, with “inactive”.
With `CCN(CCCNC(=O)CSc1cc(=O)n(C)c2cc(Cl)ccc12)c1cccc(C)c1` the entry was “inactive”; with `CCCOc1ccc(-c2cccc(NS(=O)(=O)c3ccccc3)c2)nn1`, “inactive”; with `Cc1cc(C)cc(NS(=O)(=O)c2cc3c(cc2C)NC(=O)CO3)c1`, “inactive”.
Consider `COC(=O)c1cnc(Nc2cc(C)ccc2OC)c2ccccc12`, for which the Potency was 31.6 µM (active).
With `CC(OC(=O)CN1C(=O)C2CCCCC2C1=O)C(=O)Nc1ncc(Cl)cc1Cl` (stereo unspecified) the entry was “inactive”; with `Cc1ccc(CNC(=O)CCc2c(C)nn(-c3ccc(N4CCCC4)nn3)c2C)cc1`, “inactive”; with `CCCCn1c(=O)c2oc3ccccc3c2n(CC(=O)Nc2ccccc2OC)c1=O`, “inactive”.
Then `CCc1cnc2c(c1SCC(=O)c1ccccc1)c(=O)n(C)c(=O)n2C`, with “inactive”.
As for `Cc1ccc(COC(=O)CN2C(=O)NC3(CCCC3)C2=O)cc1`, the Potency result is “inactive”.
With `O=C(Nc1ccccc1F)C(c1ccccc1)N1Cc2ccccc2C1=O` (stereo unspecified) the entry was “inactive”; with `O=C(NC(=S)N1CCc2ccccc21)c1ccco1`, 11.2 µM (active); with `Cc1ccccc1Cn1nc(C)c(NC(=O)c2cc(-c3ccc(F)cc3)on2)c1C`, “inactive”.
In the case of `Cc1ccc(CSCC(=O)N(C)CC(=O)Nc2cccc(F)c2)cc1`, the Potency result was “inactive”.
With `Fc1ccc(CN2CCc3nc(Nc4ccccc4)ncc3C2)cc1F` the entry was “inactive”; with `CCC(=O)N1CCc2cc(S(=O)(=O)NC(Cc3ccccc3)C(=O)NCc3ccccc3)ccc21` (stereo unspecified), “inactive”.
Turning to `Cc1ccc(Cn2c(CCCNC(=O)C3CCCCC3)nc3ccccc32)cc1`, the Potency entry is “inactive”.
With `CCc1ccc(N2C(=O)CN(S(=O)(=O)CC)CC2(C)C(=O)NC2CCCCC2)cc1` (stereo unspecified) the entry was “inactive”; with `Cc1ccc(-c2noc(-c3nnn(-c4cccc(C(F)(F)F)c4)c3N)n2)cc1`, “inactive”.
With `CCOC(=O)c1cccc(NC(=O)c2cc(S(=O)(=O)N3CCCC(C)C3)cn2C)c1` (stereo unspecified) the entry was “inactive”; with `CCCCn1c(N)c(N(CCC(C)C)C(=O)c2ccc([N+](=O)[O-])o2)c(=O)[nH]c1=O`, 10 µM (active); with `CCOc1ccc(CNC(=O)C2CCCN(S(=O)(=O)N(CC)c3ccc(OCC)cc3)C2)cc1` (stereo unspecified), “inactive”.
Then `Cc1ccc2nc(COc3ccccc3NC(=O)Nc3ccc(F)c(Cl)c3)cc(=O)n2c1`, with “inactive”; and `Cc1cccc(Cn2c(SCc3ccc(C(=O)N4CCC(C)CC4)cc3)nc3ccncc32)c1`, with “inactive”; and `COc1ccc(C2CC(c3cccs3)=Nc3ccccc3S2)cc1OC` (stereo unspecified), with “inactive”.
Regarding `Cc1ccc(NC(=O)c2nc(S(=O)(=O)Cc3cccc(C)c3)ncc2Cl)cc1`, the Potency result is “inactive”.
For `Cc1ccc(CNC(=O)c2ccccc2CCc2ccccc2)cc1`, the Potency entry was “inactive”.
With `CCOc1ccc(NC(=O)c2c(NC(=O)Cc3ccccc3)sc3c2CCCCC3)cc1` the entry was “inactive”; with `O=C(OC12CC3CC(CC(C3)C1)C2)c1ccc(NCc2cc(O)ccc2O)cc1`, 22.4 µM (active); with `COc1cc(NS(=O)(=O)c2cccs2)cc(OC)c1`, “inactive”.
Then `CC(=O)N/C(=N/c1nc(C)cc(C)n1)Nc1ccc(F)cc1F`, with “inactive”.
Then `Cc1nn2c(=O)cc(COC(=O)CNC(=O)c3ccc(F)cc3)nc2s1`, with “inactive”; and `Cc1ncc(CO)c(/C=N/NC(=O)c2cccc(S(=O)(=O)N3CCCC3)c2)c1O`, with “inactive”; and `CC(=O)c1ccc(NC(c2ccc(F)cc2)c2nnc(-c3ccccc3)o2)cc1` (stereo unspecified), with “inactive”.
`Cc1ccc(-n2nc(CO)c(C(=O)NCCc3ccccc3)n2)cc1`: the Potency result is “inactive”.
Then `Fc1ccc(CNc2nc3ccccc3n3nnnc23)cc1`, with 7.94 µM (active); and `CCOc1ccc(S(=O)(=O)c2cn(Cc3ccc(OC)cc3)c3ccc(F)cc3c2=O)cc1`, with “inactive”; and `CC(=O)c1cccc(NC(=O)C2CCCN2S(=O)(=O)c2cccc3nsnc23)c1` (stereo unspecified), with “inactive”.
Consider `Cc1ccc(NC(=O)CSc2nc3c([nH]c4ccccc43)c(=O)n2-c2ccccc2)c(C)c1`, for which the Potency entry was “inactive”.
With `COc1cc(/C=C(\C#N)c2nc3ccccc3[nH]2)ccc1O` the figure was 12.6 µM (active); with `Cn1c(SCC(=O)N2CCCc3ccccc32)nc2ccccc2c1=O`, “inactive”.
Then `Cn1c(C(=O)Nc2cccc(C(F)(F)F)c2)cc2c(=O)n3ccccc3nc21`, with “inactive”; and `CCCN1CCN(CCCNC(=O)Cn2nc(CC)n3c(cc4occc43)c2=O)CC1`, with “inactive”; and `O=C(Cn1nc(C(F)(F)F)c2c1CCCC2)Nc1ccc(Cl)cc1`, with “inactive”.
Then `O=C(C[n+]1ccc2c(c1)nnn2-c1ccccc1)c1ccc(Cl)cc1`, with “inactive”; and `Cc1oc2ncn(CC(C)C)c(=O)c2c1C(=O)N1CCN(c2ccccc2F)CC1`, with “inactive”; and `O=C(COc1ccccc1F)Nc1ccc(C(=O)OCc2cc(=O)n3nc(C4CC4)sc3n2)cc1`, with “inactive”.
Regarding `Cc1ccccc1CN1CCC(CNC(=O)c2cc3ccc4cccnc4c3[nH]2)CC1`, the Potency result was “inactive”.
Then `Cc1ccc(N2CC(C(=O)Nc3ccc(N(C)C)cc3)CC2=O)cc1Cl` (stereo unspecified), with “inactive”; and `CCOC(=O)c1nnn(CC(=O)Nc2cccc(F)c2)c1C(=O)OCC`, with “inactive”; and `O=C(NCc1ccco1)C1CCCN(S(=O)(=O)c2cccc3nonc23)C1` (stereo unspecified), with “inactive”.
With `CC1Cn2c(nnc2-c2cccs2)S1` (stereo unspecified) the entry was “inactive”; with `COC(=O)c1ccccc1NC(=O)c1ccc(COc2ccccc2Cl)o1`, “inactive”; with `CCC1CN(S(=O)(=O)c2cc(-c3cc(C)no3)ccc2C)c2cc(C)ccc2O1` (stereo unspecified), “inactive”.
Then `CCOC(=O)c1cc2n(c1N)-c1ccccc1C2=O`, with 7.08 µM (active); and `Cc1nnc(NCc2ccccc2)c2c1nnn2Cc1ccc(F)cc1`, with “inactive”; and `CCCN(CCC)c1c([N+](=O)[O-])c(=O)oc2ccccc12`, with “inactive”.
Take `CC1=CC(C)(C)Nc2ccc(OC(=O)CN3C(=O)C4CCCCC4C3=O)cc21` (stereo unspecified): the Potency is 31.6 µM (active).
With `Cc1cc(C(=O)Nc2cccc(C(F)(F)F)c2)c2c(C)nn(-c3cccc(F)c3)c2n1` the entry was “inactive”.
Then `Cc1ccc(S(=O)(=O)N(CC(=O)Nc2ccc(Cl)cc2Cl)c2ccccc2C)cc1`, with “inactive”; and `N#Cc1nc(/C=C/c2ccc(F)cc2)oc1NCc1ccc(F)cc1`, with “inactive”.
Then `O=c1c2cccnc2n(Cc2cccc(F)c2)c(=O)n1Cc1ccccc1Cl`, with “inactive”; and `O=c1cc(COc2cccc(C(F)(F)F)c2)nc2sc3c(n12)CCCC3`, with “inactive”.
For `COc1cccc(/C=N/NC(=O)c2[nH]nc3c2CCc2ccccc2-3)c1O`, the Potency is 25.1 µM (active).
With `Cc1ccc(-c2cc(C(=O)Oc3ccccc3Cl)no2)cc1C` the entry was “inactive”; with `CCOC(=O)c1ccc(NC(=O)CC2C(=O)N(c3cccc(OC)c3)C(=O)N2C2CCCCC2)cc1` (stereo unspecified), “inactive”.
`COc1ccc(NC(=O)CSc2nnc(-c3nnn(-c4ccc(F)cc4)c3C)o2)cc1`: the Potency result was “inactive”.
As to `O=C(CSc1oc(-c2ccco2)nc1S(=O)(=O)c1ccccc1)c1ccc(Cl)cc1`, the Potency result is “inactive”.
With `COc1ccc2c(c1)c(=O)c(S(=O)(=O)c1ccc(F)cc1)cn2CC(=O)Nc1ccc(C)cc1C` the entry was “inactive”; with `CCCCN(CC)C(=O)c1c[nH]c2ccc(S(=O)(=O)Nc3cccc(OC)c3)cc2c1=O`, “inactive”; with `CCn1c(/C=C/c2ccc([N+](=O)[O-])o2)nc2ccccc2c1=O`, 22.4 µM (active).
With `NS(=O)(=O)c1ccc(NC(=O)COc2ccc(S(=O)(=O)NC3CCCCC3)cc2)cc1` the entry was “inactive”; with `COc1ccccc1NC(=O)CN1C(=O)c2ccccc2Sc2ccc(C(=O)N3CCCC3)cc21`, “inactive”.
Then `O=C(NCCc1csc(-c2ccc(C(F)(F)F)cc2)n1)C(=O)Nc1ccc(F)c(Cl)c1`, with “inactive”; and `CCCCOc1ccc(NC(=O)c2cc3c(n(-c4ccc(Cl)cc4)c2=O)CCCC3=O)cc1`, with “inactive”.
For `Cc1[nH]c2ccccc2c1C(c1ccccc1)c1cccs1` (stereo unspecified), the Potency result is “inactive”.
With `CCCCOc1ccc(C(=O)N2CC(=O)Nc3ccc(Br)cc3C2c2ccc(F)cc2)cc1` (stereo unspecified) the entry was “inactive”; with `Cn1ccc2cc(S(=O)(=O)N3CCCC(C(=O)NCc4ccccc4F)C3)ccc21` (stereo unspecified), “inactive”.
As for `CCCCN(CC)CCCNC(=O)c1nn(C)c2c1CS(=O)(=O)c1ccccc1-2`, the Potency entry was “inactive”.
With `O=C(Nc1ccc(Br)cc1)c1cc2nc(-c3ccccc3)cc(-c3ccccc3)n2n1` the entry was “inactive”; with `O=C1c2ccccc2S(=O)(=O)c2cc(N3CCN(c4ccccn4)CC3)ccc21`, “inactive”.
With `CC(=O)c1cccc(NC(=O)C2CCCN(S(=O)(=O)c3cccc4nonc34)C2)c1` (stereo unspecified) the figure was 31.6 µM (active); with `CCN(CC)C(=O)CSc1nc2cc3c(cc2c(=O)n1CCCC(=O)NCc1ccc2c(c1)OCO2)OCO3`, “inactive”.
With `Cc1cccc2cc3c(N)c(C(=O)N4CCCc5ccccc54)sc3nc12` the figure was 11.2 µM (active).
With `CCOC(=O)c1cccc(NC(=O)c2cc(CN3CCCC3)on2)c1`, the Potency result was “inactive”.
Then `CCOc1ccccc1N(C)C(=O)c1cc2c(s1)-c1ccccc1OC2`, with “inactive”.
Then `CCCn1c(=N)c(C(=O)NCc2ccccc2)cc2c(=O)n3cccc(C)c3nc21`, with “inactive”; and `CCOC(=O)c1cc(-c2ccccc2)n(-c2cccc(C(=O)Nc3cc(OC)cc(OC)c3)c2)c1C`, with “inactive”.
